Screening data (PubChem)
Sampled rows, rich in hits. Any-hit rate of the full collection: about 7.5%.
FLuc counter: firefly luciferase modulation, counter-screen for miR-21 project; Potency, µM (top dose mostly 57.5 µM), hits mostly inhibitors; 6.9% of 360,000 active; P08659; purified FLuc, Km substrates, luminescence inhibition; note: nearly all actives have a fitted effect of over 55% in size
Target sequence (P08659 whole entry, looked up): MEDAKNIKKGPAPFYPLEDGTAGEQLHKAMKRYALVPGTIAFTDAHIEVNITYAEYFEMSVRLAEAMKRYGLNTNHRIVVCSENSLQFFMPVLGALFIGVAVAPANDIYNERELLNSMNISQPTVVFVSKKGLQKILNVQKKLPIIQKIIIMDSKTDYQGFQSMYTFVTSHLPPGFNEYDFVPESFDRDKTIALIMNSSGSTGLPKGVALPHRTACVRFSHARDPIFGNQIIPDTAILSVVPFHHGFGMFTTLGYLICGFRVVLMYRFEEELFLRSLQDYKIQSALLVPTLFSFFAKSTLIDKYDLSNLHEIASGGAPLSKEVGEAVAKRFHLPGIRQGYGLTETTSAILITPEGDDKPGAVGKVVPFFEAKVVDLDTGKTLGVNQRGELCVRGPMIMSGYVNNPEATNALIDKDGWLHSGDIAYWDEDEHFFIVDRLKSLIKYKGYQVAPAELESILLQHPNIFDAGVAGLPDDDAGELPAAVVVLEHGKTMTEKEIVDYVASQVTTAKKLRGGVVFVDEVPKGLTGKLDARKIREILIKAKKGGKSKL
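Purified P. pyralis luciferase (10nM final) with 10uM D-luciferin and 10uM ATP (Km levels) in 50mM Tris acetate pH 7.5, 10mM Mg acetate, 0.01% Tween-20, 0.05% BSA; qHTS 6-point titration, ~60 µM downward; luminescence read.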
NPC1 prom act: activates the NPC1 promoter; Huh7 NPC1 promoter luciferase reporter, 24 h; Potency, µM (series often up to 9.22 µM), actives largely listed as activators; 2.4% of 320,000 active; note: nearly all actives have a fitted effect of over 60% in size
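Luminescence from an NPC1 promoter-driven luciferase reporter in stably transfected Huh7 cells was measured after 24 h compound treatment at 37 °C, followed by 10 min ambient incubation with luciferase detection reagent.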
ELG1 genotox: induces genotoxicity in HEK293T cells with luciferase-tagged ELG1 | Potency, µM (highest dose often 46 µM), usual class: activators | 1.3% of 330,000 active | AID 504466 | HEK293T ELG1-luciferase reporter, luminescence, 16 h; note: nearly all actives have a fitted effect of over 60% in size
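Cells (2,000/well) expressing the ELG1-luciferase fusion are dosed by pin tool and kept 16 hr at 37 °C, 5% CO2. Signal comes from ONE-Glo luciferase reagent after 30 min at room temperature.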
SMN2 splice enh: increases expression of the SMN2 splice variant | HEK293 SMN2-luciferase splicing reporter, luminescence, 30-36 h | 2.8% of 210,000 active | AID 1458 | Potency, µM (doses to about 46.1 µM), most hits filed as activators; note: nearly all actives have a fitted effect of over 55% in size
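HEK293 cells carry an SMN2 […]–luciferase reporter in which exon 7 inclusion puts luciferase in frame. Cells were plated 10-12 h before compound addition, then incubated 30-36 h at 37C. ONE-Glo luminescence was read; sodium butyrate at 4.5 mM final served as control.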
Luc counter: blocks Kinase-Glo luciferase, a counter-screen artifact. Q27757. Kinase-Glo luciferase, ATP luminescence, 8 min. Potency, µM (titrated, usually from 38.3 µM), hits mostly inhibitors. 0.28% of 200,000 active. AID 1379; note: nearly all actives have a fitted effect of over 60% in size
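Compounds were added to a substrate mix at pH 7.2 (50 mM imidazole, 10 uM ATP, within the enzyme's linear range), followed by Kinase-Glo detection reagent; luminescence was measured after 8 minutes at ambient temperature.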
Rab9 promoter act: Rab9 promoter activation | Huh7 Rab9 promoter-luciferase reporter, luminescence, 24 h | Potency, µM (series often up to 9.22 µM), usual class: activators | 2.8% of 320,000 active | AID 485297; note: nearly all actives have a fitted effect of over 60% in size
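Steps: seed 1500 Huh7 Rab9-luc cells per well, rest 2 h at 37 °C; add compound in DMSO; incubate 24 h; add luciferase reagent, 10 min ambient; read luminescence.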
Each line names hits and unclear results; the compound was inactive in the other large screens; ! = a repeat was not active. Calls come from the whole dose curve; as a rule, active = well fitted curve in the direction sought with a large enough effect; inconclusive = small, poorly fitted or top-dose-only effect, or another doubt; inactive = no such curve, though single readings can be large; an effect the other way counts as inactive or inconclusive.

O=C(CSc1nnc(SCc2ccccc2)s1)N/N=C/C=C/c1ccccc1[N+](=O)[O-]	FLuc counter 23.9µM
COC(=O)c1ccc(NC(=O)c2ccc3c(c2)OCO3)cc1	FLuc counter inconclusive, NPC1 prom act 2.8µM, ELG1 genotox 6.5µM, SMN2 splice enh inconclusive, Rab9 promoter act inconclusive
CC(CCc1ccccc1)NC(=O)C(=O)Nc1ccccc1 (configuration not stated)	FLuc counter inconclusive, NPC1 prom act 3.2µM, ELG1 genotox inconclusive, SMN2 splice enh 14µM, Rab9 promoter act 2.8µM
NC(=O)C1CCN(C(=S)c2ccc(-c3ccc(Br)cc3)o2)CC1	FLuc counter inconclusive, NPC1 prom act inconclusive, ELG1 genotox 10µM!, SMN2 splice enh 8.9µM, Rab9 promoter act inconclusive
FCCCOc1ccc(-c2nccc(-c3ccccn3)n2)cc1	FLuc counter 19µM, ELG1 genotox inconclusive (no result: SMN2 splice enh, Luc counter)
COc1ccc(NC(=O)c2ccc3c(c2)OCO3)cc1Cl	FLuc counter 1.9µM, NPC1 prom act 0.89µM, ELG1 genotox inconclusive, SMN2 splice enh 14µM, Rab9 promoter act 1.4µM
Cc1cccc(C(=O)Nc2cccc(OCc3cc(=O)n4c(C)csc4n3)c2)c1	none (no result: NPC1 prom act, ELG1 genotox, Luc counter, Rab9 promoter act)
CCCCn1cc(S(=O)(=O)c2ccccc2)c(=O)c2cc(F)c(N3CCC(C)CC3)cc21	none (no result: NPC1 prom act, ELG1 genotox, SMN2 splice enh, Luc counter, Rab9 promoter act)
O=C(Nc1ccc(F)cc1F)C1CCN(S(=O)(=O)c2ccc3[nH]c(=O)ccc3c2)CC1	none (no result: NPC1 prom act, ELG1 genotox, SMN2 splice enh, Luc counter, Rab9 promoter act)
O=C(Nc1ccc(OCC(=O)N2CCOCC2)cc1)Nc1cccc(Cl)c1	FLuc counter 12µM (no result: SMN2 splice enh)
c1c2c(cc3sc(N4CCOCC4)nc13)OCO2	FLuc counter 6µM, NPC1 prom act 2.8µM, ELG1 genotox inconclusive, SMN2 splice enh 11µM, Luc counter 11µM, Rab9 promoter act 1.1µM
c1ccc2oc(-c3csc(N4CCOCC4)n3)cc2c1	FLuc counter 0.76µM, NPC1 prom act 1.3µM, ELG1 genotox inconclusive, SMN2 splice enh 3.2µM, Rab9 promoter act 0.5µM
CC(C)c1ccc(C(=O)CSc2n[nH]c(-c3ccncc3)n2)cc1	FLuc counter 15.1µM
CC(C)(C)c1nnc(NC(=O)c2ccc3c(c2)OCO3)s1	FLuc counter 6.7µM, NPC1 prom act 2µM, ELG1 genotox inconclusive, Rab9 promoter act 2.5µM (no result: SMN2 splice enh, Luc counter)
CCOc1ccc(-c2nnc(N(CC)C(=O)C3CCC3)s2)cc1	FLuc counter 7.57µM, ELG1 genotox inconclusive
O=C(Nc1nccs1)c1ccc(Cl)s1	FLuc counter inconclusive, NPC1 prom act inconclusive, ELG1 genotox inconclusive, Rab9 promoter act inconclusive
COc1ccc(NCc2ccc3c(c2)OCO3)cc1Cl	FLuc counter inconclusive
NC(=O)C1CCN(Cc2nc3cc(C(F)(F)F)ccc3c(=O)[nH]2)CC1	none (no result: SMN2 splice enh, Luc counter)
COc1ccc(-n2cc(-c3ccccc3)c3c(NCCc4ccc(OC)c(OC)c4)ncnc32)cc1	none (no result: NPC1 prom act, ELG1 genotox, SMN2 splice enh, Luc counter, Rab9 promoter act)
COc1ccc(CCNc2nc(-c3cccnc3)cs2)cc1OC	FLuc counter 12µM
COc1ccc(N/C=C(\C#N)S(=O)(=O)c2ccc(Cl)cc2)c(OC)c1	none (no result: SMN2 splice enh, Luc counter)
Fc1ccc(CSc2ccc(-c3cccs3)nn2)cc1	FLuc counter inconclusive, NPC1 prom act inconclusive, ELG1 genotox inconclusive, SMN2 splice enh 5.01µM, Rab9 promoter act inconclusive
COc1ccc(C2C3=C(N=C4SCC(=O)N42)c2ccccc2CC3)cc1 (configuration not stated)	FLuc counter 11µM, ELG1 genotox inconclusive
CC(C)Oc1ccc(C(=O)Nc2ccc(N(C)C)cc2)cc1	FLuc counter 3.38µM, ELG1 genotox 4.11µM (no result: SMN2 splice enh, Luc counter)
Cc1ccc(OC(=O)CSc2nnc(-c3ccc4c(c3)OCO4)o2)c(C)c1	none (no result: NPC1 prom act, ELG1 genotox, SMN2 splice enh, Luc counter, Rab9 promoter act)
CC(=O)N1CCc2c(sc3c2c(=O)n(-c2ccccc2Cl)c(=O)n3C)C1	none (no result: NPC1 prom act, ELG1 genotox, SMN2 splice enh, Luc counter, Rab9 promoter act)
O=C(NNC(=S)NC1CCCCC1)c1cccs1	Rab9 promoter act inconclusive
CCCCNC(=O)c1ccc2nc(-c3ccco3)c(-c3ccco3)nc2c1	FLuc counter inconclusive
